Drawing on PubChem BioAssay AID2284066 (EPA ToxCast), this text covers AC50 for one molecule.

Structures are written as SMILES. Calls of active or inactive are those of the source. How the source made its calls: active means hit-call score of the fitted dose curve at least 0.9, where 1 is the maximum; inactive means score below 0.9.

For the experiment, the target named is Tyrosine-protein kinase Fyn (Homo sapiens) (UniProt P06241). Description: ERF_FR_ENZ_hFYN: Eurofins (ERF) Enzymatic Radiometric [Km ATP] KinaseProfiler LeadHunter Assay for human Fyn Tyrosine Kinase. On the procedure: ERF_FR_ENZ_hFYN is a biochemical, single-readout assay that uses extracted gene-proteins in a cell-free assay. Measurements were taken 1 hour after chemical dosing in a 96-well plate. See Fyn Human TK Kinase Enzymatic HTRF Assay [Km ATP], Cerep.ERF_FR_ENZ_hFYN is an assay component calculated from the ERF_FR_ENZ_hFYN assay. It is designed to measure enzyme activity using a type of enzyme reporter as detected by fluorescence intensity with HTRF technology.Data from the assay component ERF_FR_ENZ_hFYN was analyzed at the assay endpoint, ERF_FR_ENZ_hFYN, in the positive analysis fitting direction relative to DMSO as the negative control and baseline of activity. Using a type of enzyme reporter, loss-of-signal activity can be used to understand changes in enzymatic activity as they relate to gene FYN. To generalize the intended target to other relatable targets, this assay endpoint is annotated to the kinase intended target family, where the subfamily is non-receptor tyrosine […].
Sequence of Tyrosine-protein kinase Fyn (Homo sapiens) (P06241 whole entry, looked up): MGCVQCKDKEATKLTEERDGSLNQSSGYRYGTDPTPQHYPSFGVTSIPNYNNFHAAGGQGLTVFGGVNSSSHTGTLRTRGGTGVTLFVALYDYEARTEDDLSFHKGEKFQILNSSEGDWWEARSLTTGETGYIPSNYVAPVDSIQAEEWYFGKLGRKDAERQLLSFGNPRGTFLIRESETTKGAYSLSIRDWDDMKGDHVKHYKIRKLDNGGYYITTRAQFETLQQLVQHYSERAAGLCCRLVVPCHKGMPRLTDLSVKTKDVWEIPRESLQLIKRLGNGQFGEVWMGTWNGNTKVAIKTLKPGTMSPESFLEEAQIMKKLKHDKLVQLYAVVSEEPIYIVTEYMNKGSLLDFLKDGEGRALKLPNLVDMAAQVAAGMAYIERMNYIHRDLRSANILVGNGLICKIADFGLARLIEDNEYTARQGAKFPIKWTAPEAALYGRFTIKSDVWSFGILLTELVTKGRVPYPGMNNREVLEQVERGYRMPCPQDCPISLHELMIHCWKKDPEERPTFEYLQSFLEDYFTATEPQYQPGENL
Fyn (h) is incubated with 50 mM Tris pH 7.5, 0.1 mM EGTA, 0.1 mM Na3VO4, 250 uM […] (Cdc2 peptide), 10 mM MgAcetate and [gamma-33P]-ATP (specific activity and concentration as required). The reaction is initiated by the addition of the Mg/ATP mix. After incubation for 40 minutes at room temperature, the reaction is stopped by the addition of phosphoric acid to a concentration of 0.5%. […]
For `O=C(/C=C/c1ccc(O)cc1)CC(=O)/C=C/c1ccc(O)cc1`, the AC50 is 992 nM (active).
